From PubChem BioAssay (NCATS)
Results filed as inconclusive are left out. Calls of active or inactive are those of the source. The call rests on the fitted dose curve; in most records, active means well fitted inhibition curve with a large enough effect; inconclusive means small, poorly fitted or top-dose-only effect; inactive means flat fitted curve, though single readings scatter. *1 amine or outer side, *2 acyl side, *3 side chain or, on linkers, in order; H or OH if unused. Where a SMILES comes first, the peptide text is derived from it. Bridges are numbered along the chain shown (N, C = ends). [ ]: non-standard residue; d: D form. The star is where a group is joined. ξ: configuration not given here. X10 = NC1=NCCC(C(N[*:1])C(=O)[*:2])N1; ΔAla(3-NHCONH2) = NC(=O)NC=C(N)C(=O)O; ξβ3hOrn = NCCCC(N)CC(=O)*; Dap = NC[CH](N)C(=O)O

What was measured:
[1] = tested on: CRL-7250; test: Cytotoxic Profiling of Annotated Libraries Using Quantitative High-Throughput Screening (AID 1296008); conditions: Five cell lines viability, CellTiter-Glo ATP luminescence, 48-72 h; max response: stronger effect = lower value
Method in brief: (§1)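 Compounds were pin-transferred onto cells and incubated 48 or 72 hr at 37 degree Celsius, 95% humidity. CellTiter-Glo was added, plates sat 10 min at room temperature, then ATP-coupled luminescence was imaged as the viability read-out.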

[2] = tested on: HEK293; test: as above; conditions: Five cell lines viability, CellTiter-Glo ATP luminescence, 48-72 h; max response: stronger effect = lower value
Method in brief: as §1

[3] = tested on: HaCat; test: as above; conditions: Five cell lines viability, CellTiter-Glo ATP luminescence, 48-72 h; max response: stronger effect = lower value
Method in brief: as §1

[4] = tested on: NIH3T3; test: as above; conditions: Five cell lines viability, CellTiter-Glo ATP luminescence, 48-72 h; max response: stronger effect = lower value
Method in brief: as §1

[5] = tested on: HEK293T; test: qHTS assay to identify novel small-molecules to repurpose for Merkel cell carcinoma treatment (AID 1296009); conditions: MCC and control cell lines, CellTiter-Glo viability, 72 h; at 44.8 µM (top of the series) unless noted
Method in brief: (§2)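 qHTS format: cells treated with library compounds in DMSO across 8 (NPC) or 11 (MIPE) concentrations. Readout after 72 hr at 37 degree celsius was CellTiter-Glo luminescence.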

[6] = tested on: MCC-13; test: as above; conditions: MCC and control cell lines, CellTiter-Glo viability, 72 h; series mostly up to 46 µM
Method in brief: as §2

[7] = tested on: MCC-26; test: as above; conditions: MCC and control cell lines, CellTiter-Glo viability, 72 h; series mostly up to 46 µM
Method in brief: as §2

[8] = tested on: MKL-1; test: as above; conditions: MCC and control cell lines, CellTiter-Glo viability, 72 h; series mostly up to 46 µM
Method in brief: as §2

[9] = tested on: MKL-2; test: as above; conditions: MCC and control cell lines, CellTiter-Glo viability, 72 h; series mostly up to 46 µM
Method in brief: as §2

[10] = tested on: HACAT; test: as above; conditions: MCC and control cell lines, CellTiter-Glo viability, 72 h; at 44.8 µM (top of the series) unless noted
Method in brief: as §2
Further: nearly all actives have a fitted effect of over 60% in size.
On the % scale 0 is the no-effect control and ±100 the full control effect; potency means the concentration at half of the fitted maximal effect.

CCCCOCCOC(=O)c1cccnc1
inactive: outcome [1] | outcome [2] | max response [3] -21.3% | max response [4] -2.28% | outcome [5] | Potency [6] | Potency [7] | Potency [8] | Potency [9]

C=C(C)C(=O)OCC(O)CO (stereo not given)
inactive: max response [1] 4.35% | max response [2] -5.25% | outcome [3] | max response [4] 4.75% | outcome [10] | Potency [6] | Potency [7] | Potency [8] | Potency [9]

CCCCCCn1c(=O)c2c(ncn2C)n(C)c1=O
inactive: outcome [1] | max response [2] -1.62% | outcome [3] | max response [4] 1.26% | outcome [10] | Potency [6] | Potency [7] | Potency [8] | Potency [9]

CCCCCCCC(=O)[O-].CCCCCCCC(=O)[O-].[Zn+2]
inactive: max response [1] -4.35% | max response [2] -2.75% | outcome [3] | max response [4] 4.51% | outcome [10] | Potency [6] | Potency [8] | Potency [9]

Cc1cccc(OCC(O)CNC(C)(C)C)c1C (stereo not given)
inactive: max response [1] -7.39% | max response [2] -11.8% | outcome [3] | max response [4] 0.115% | outcome [10] | Potency [6] | Potency [7] | Potency [8] | Potency [9]

Cc1c(F)cc2c(=O)c(C(=O)O)cn3c2c1CCC3C (stereo not given)
inactive: max response [1] -2.94% | outcome [2] | max response [3] -5.41% | max response [4] -8.9% | outcome [5] | Potency [6] | Potency [7] | Potency [8] | Potency [9]

CC(C)(Oc1ccc(Cl)cc1)C(=O)OCCCOC(=O)C(C)(C)Oc1ccc(Cl)cc1
inactive: max response [1] -5.16% | max response [2] -15.3% | max response [3] -1.93% | max response [4] 1.4% | Potency [6] | Potency [7] | Potency [8]

C=CCNc1nc(NCC=C)nc(N2CCN(C(c3ccc(F)cc3)c3ccc(F)cc3)CC2)n1
inactive: max response [1] -3.37% | max response [3] 2.53% | max response [4] -15.1% | Potency [6] | Potency [7] | Potency [8]
active: Potency [2] 8410 nM

CC(=O)/C=C/C=C1/C2CCC(C2)C1(C)C (stereo not given)
inactive: max response [1] -8.75% | max response [2] -13.1% | max response [3] -7.21% | max response [4] -0.501% | Potency [6] | Potency [7] | Potency [8]

NCCCC(N)CC(=O)NCC1NC(=O)C(CO)NC(=O)C(N)CNC(=O)C(C2CCN=C(N)N2)NC(=O)C(=CNC(N)=O)NC1=O (stereo not drawn) (H-[Dap]S[Dap](ξβ3hOrn)[ΔAla(3-NHCONH2)][X10]; lactam 1-C; configuration not given here)
inactive: max response [1] -12.1% | max response [2] -7.39% | max response [3] -10.9% | max response [4] -5.75% | activity change, negative = cytotoxicity [6] 7.39% [at 0.597 µM] | activity change, negative = cytotoxicity [7] 12.9% [at 0.597 µM] | activity change, negative = cytotoxicity [8] 3.4% [at 0.597 µM] | activity change, negative = cytotoxicity [9] 1.36% [at 0.597 µM]

O=C1NC(c2ccccc2)(c2ccccc2)C(=O)N1COP(=O)(O)O
inactive: outcome [1] | outcome [2] | max response [3] -3.47% | outcome [4] | outcome [5] | Potency [6] | Potency [7] | Potency [8] | Potency [9]

O=C1CC2(CCCC2)CC(=O)N1CCNCC1COc2ccccc2O1 (stereo not given)
inactive: max response [1] -5.57% | outcome [2] | max response [3] -0.105% | max response [4] -7.46% | outcome [5] | Potency [6] | Potency [7] | Potency [8] | Potency [9]

C[C@H]1C[C@H](O)c2ccsc2S1(=O)=O
inactive: max response [1] -0.46% | max response [2] 3.47% | max response [3] 2.62% | max response [4] 1.66% | Potency [6] | Potency [7] | Potency [8] | Potency [9]

CC[C@@]1(O)C(=O)OCc2c1cc1n(c2=O)Cc2c-1nc1ccccc1c2/C=N/OC(C)(C)C
active: Potency [1] 1190 nM | Potency [2] 21.1 nM | Potency [3] 42.2 nM | Potency [4] 266 nM | Potency [6] 84.1 nM | Potency [7] 94.4 nM | Potency [9] 37.6 nM

NC(=O)NS(=O)(=O)c1ccc(Cl)cc1
inactive: outcome [1] | max response [2] -19.3% | max response [3] 0.84% | max response [4] -2.72% | Potency [6] | Potency [7] | Potency [8] | Potency [9]

CC(C)C[C@@H]1[C@H](c2ccccc2)OC(=O)N1CCCN1CCCCCC1
inactive: max response [1] -2.82% | max response [3] -13.9% | max response [4] -3.61% | Potency [6] | Potency [7] | Potency [8] | Potency [9]
active: Potency [2] 23700 nM

CC(C)(C)C1CCC(CC2=C(O)c3ccccc3C(=O)C2=O)CC1 (stereo not given)
inactive: max response [1] -5.3% | max response [2] 0.617% | max response [3] -2.75% | max response [4] -2.94% | Potency [6] | Potency [7] | Potency [8] | Potency [9]

CC(=O)O[C@H]1CC[C@@]2(C)C(=CC[C@@H]3[C@@H]2CC[C@]2(C)C(C(C)=O)=CC[C@@H]32)C1
inactive: max response [1] -17.3% | max response [2] -0.38% | max response [3] -12.2% | max response [4] -1.15% | Potency [6] | Potency [7] | Potency [8] | Potency [9]

Cc1onc(-c2c(Cl)cccc2Cl)c1C(=O)Cl
inactive: outcome [1] | max response [2] -4.58% | max response [3] -4.26% | max response [4] -2.46% | Potency [6] | Potency [7] | Potency [8] | Potency [9]
